An excerpt weighted towards active compounds, which were near 1.6% of everything screened.
KCNQ2 enhance = enhances the rat KCNQ2 potassium channel; CHO-K1 KCNQ2, FluxOR thallium flux fluorescence; stronger effect = higher value; hit rate 0.54% among 310,000; O88943; B-score at 10 µM;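 active = fluorescence ratio B-score at least 3 SD of library B-scores, with initial fluorescence B-score within 3 of them, cut at about 5.3 in these data; same plate scores as AID 2156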;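 also: B-score of peak minus minimum over baseline fluorescence ratio after K+ and Tl+ stimulus; positive B-score means potentiation of KCNQ2 with more thallium influx and brighter signal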
KCNQ2 block = KCNQ2 (rat) channel inhibition; O88943; CHO-K1 KCNQ2, FluxOR thallium flux, 20 min; stronger effect = lower value; B-score at 10 µM; hit rate 1.1% among 310,000; AID 2156;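 active = fluorescence ratio B-score at most minus 3 library SDs, with starting brightness B-score within 2 library SDs, cut at about -5.5 in these data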
KCNQ2 inh conf = confirmation of rat KCNQ2 potassium channel inhibitors; shares compounds with KCNQ2 block; KCNQ2-expressing cells, thallium flux, inhibition; stronger effect = lower value; activity change, negative = inhibition, % at 10 µM; hit rate 57% among 1,000
KCNQ1 spec = human KCNQ1 activity in KCNQ2 inhibitor specificity screen; shares compounds with KCNQ2 block; KCNQ1-expressing cells, FluxOR thallium flux fluorescence; stronger effect = lower value; activity change, negative = inhibition, % at 10 µM; hit rate 15% among 1,000;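 active = activity change at least 3 SD of negative controls below their mean in both duplicate wells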;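 also: CHO cells stably transfected with KCNQ1 and depolarized by potassium stimulus; peak minus minimum fluorescence over baseline after thallium addition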
Target sequence (P51787 whole entry, looked up): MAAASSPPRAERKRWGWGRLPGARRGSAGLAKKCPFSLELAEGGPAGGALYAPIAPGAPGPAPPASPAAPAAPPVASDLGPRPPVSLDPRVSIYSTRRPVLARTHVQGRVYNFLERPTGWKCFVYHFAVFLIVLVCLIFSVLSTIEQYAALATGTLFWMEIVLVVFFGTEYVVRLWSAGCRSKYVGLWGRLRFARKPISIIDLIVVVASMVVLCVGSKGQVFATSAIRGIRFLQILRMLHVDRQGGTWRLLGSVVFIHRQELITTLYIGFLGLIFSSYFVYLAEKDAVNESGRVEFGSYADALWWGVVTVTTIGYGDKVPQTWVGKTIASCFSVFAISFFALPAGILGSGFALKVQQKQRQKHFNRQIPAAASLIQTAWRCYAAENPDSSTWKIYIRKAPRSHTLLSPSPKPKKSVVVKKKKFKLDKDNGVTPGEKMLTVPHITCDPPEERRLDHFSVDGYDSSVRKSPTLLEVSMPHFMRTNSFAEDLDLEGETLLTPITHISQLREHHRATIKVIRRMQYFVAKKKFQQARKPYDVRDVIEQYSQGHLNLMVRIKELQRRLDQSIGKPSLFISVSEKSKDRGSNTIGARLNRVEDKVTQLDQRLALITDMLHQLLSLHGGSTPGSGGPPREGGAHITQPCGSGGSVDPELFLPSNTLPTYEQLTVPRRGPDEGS
CHO Tl ctr = activity in parental CHO cells lacking KCNQ2; shares compounds with KCNQ2 block; thallium flux counter-screen; stronger effect = lower value; activity change, % at 10 µM; hit rate 14% among 1,000; AID 493029
KCNQ2 patch conf = confirmation of rat KCNQ2 potassium channel inhibitors | calls only at 10 µM | shares compounds with KCNQ2 block | KCNQ2-expressing cells, automated patch clamp current | hit rate 49% among 550 | AID 588531
Hits are given with their value; n = inactive; x = no result shown; + = active, no number. Unless noted, no rule for the calls is given here.

SMILES	KCNQ2 enhance	KCNQ2 block	KCNQ2 inh conf	KCNQ1 spec	CHO Tl ctr	others
Cc1cccc2c1-c1sc(C(=O)N3CCCCC3)cc1CO2	x	n	x	x	x
Cc1ccc(C(=O)NCCCN2CCOCC2)c(Cl)c1	n	n	x	x	x
Cc1ccc(NC(=O)C2CCCN(S(=O)(=O)c3ccc4[nH]c(=O)ccc4c3)C2)c(C)c1 (centres undefined)	x	n	x	x	x
CC1=C(C(=O)NC(C)c2ccc3c(c2)OCCO3)C2(CCC(C)CC2)OC1=O (centres undefined)	n	-10.5	-26.5%	n	n	KCNQ2 patch conf=+
CCN(CCCn1c(SCC#N)nc2ccccc2c1=O)c1ccccc1	n	-8.8	n	n	n
COc1ccc(OCC(O)Cn2c(Nc3cccc(C)c3)nc3c2c(=O)n(C)c(=O)n3C)cc1 (centres undefined)	x	n	x	x	x
NC(=O)C1CCN(C(=O)c2cc3ccccc3cc2O)CC1	x	n	x	x	x
CCOC(=O)c1c(NC(=S)Nc2ccc(F)cc2)sc2c1CCC2	n	-7	n	n	n
O=C(c1cccs1)N1CCC(c2nc3c(nnn3Cc3c(Cl)cccc3Cl)c(=O)[nH]2)CC1	n	n	x	x	x
CCc1nc(Nc2ccc3c(c2)OCCO3)c2oc3ccccc3c2n1	x	n	x	x	x
O=C(c1ccccc1)c1ccc(OCCn2cnc3ccccc3c2=O)cc1	n	n	x	x	x
CCCc1ccc(OCc2ccc(C(=O)O)o2)c(OC)c1	n	n	x	x	x
O=C(NCC(c1ccc(F)cc1)N1CCOCC1)c1ccc(C(=O)c2ccccc2)cc1 (centres undefined)	n	n	x	x	x
CCNc1nc(NC(C)(C)C)nc(Oc2ccc(=O)n(-c3ccccc3)n2)n1	x	n	x	x	x
Cc1ccc(SCC(=O)N/N=C/c2ccco2)cc1	n	n	x	x	x
COC(=O)N(NC(=O)C(O)(c1ccccc1)c1ccccc1)c1ccccc1	n	-6.99	n	n	n
COc1cc2c(cc1OC)CN(CCC(=O)c1ccc(Br)cc1)CC2	n	-9.6	-45%	-43%	-36%	KCNQ2 patch conf=n
COc1cccc(N/C(C)=C/C(=O)c2ccc(Br)cc2)c1	n	-7.6	-41%	-47%	-33%	KCNQ2 patch conf=n
CC(Oc1ccc(F)cc1)C(=O)Nc1cc(S(=O)(=O)N2CCOCC2)ccc1N1CCCC1 (centres undefined)	n	n	x	x	x
Cc1ccccc1Nc1nc(N)nc(CSc2ccc(F)cc2)n1	x	n	x	x	x
Cn1nccc1-c1cc(Cl)cc(Cl)c1O	x	n	x	x	x
CCOc1cc(NC(=S)NCC2CCCO2)c(OCC)cc1NC(=O)c1ccccc1C (centres undefined)	n	n	x	x	x
C=CCOC(=O)C1C(=O)CC(C)(O)C(C(=O)OCC=C)C1c1ccc(N(C)C)cc1 (centres undefined)	x	n	x	x	x
CCCc1cc(-c2[nH]ncc2-c2ccc(C(=O)OCC)o2)c(O)cc1O	n	n	x	x	x
O=C(COc1ccc(Br)cc1Cl)NC(=S)N1CCc2ccccc21	n	n	x	x	x
SMILES	KCNQ2 enhance	KCNQ2 block	KCNQ2 inh conf	KCNQ1 spec	CHO Tl ctr	others
Cc1cc(S(=O)(=O)N2c3ccc(F)cc3CCC2C)ccc1-n1cnnn1 (centres undefined)	n	n	x	x	x
COC(=O)c1cnc(NNS(=O)(=O)c2ccc(C(F)(F)F)cc2)nc1C(F)(F)F	n	n	x	x	x
COc1ccc(C(=O)Nc2cccc3c2CCCC3)c(OC)c1	n	n	x	x	x
CCn1c(COc2cccc3ccccc23)nnc1SCC(=O)OC1CCCCC1	n	-8.6	n	n	n
CN(c1ccccc1C(=O)Nc1cccc([N+](=O)[O-])c1)S(=O)(=O)c1ccccc1	x	n	x	x	x
CCC1Oc2ccccc2N(CC(=O)NC2CCCCC2C)C1=O (centres undefined)	x	n	x	x	x
O=C(NNC(=O)C1CCCN(S(=O)(=O)c2cccc(F)c2)C1)C1CC1 (centres undefined)	x	n	x	x	x
COc1ccccc1N1CCN(C(=O)c2cccc(N3C(=O)NC4CC3(C)Oc3ccccc34)c2)CC1 (centres undefined)	n	-7.7	n	n	n
N#Cc1ccc(S(=O)(=O)NC2CC2)cc1	x	n	x	x	x
COc1ccc2oc(C(=O)N3CCN(C(c4ccccc4)c4ccccc4)CC3)c(C)c2c1	n	-10	n	n	n
CCOC(=O)c1c(-c2ccccc2)oc2ccc(OC(C)C(=O)O)cc12 (centres undefined)	x	n	x	x	x
O=C(Nc1nc2c(F)cccc2s1)c1ccco1	n	n	x	x	x
COC(=O)c1ccc(COC(=O)CCC(=O)c2cccs2)cc1	x	n	x	x	x
Cc1ccc(C)n1-n1c(C)nc2sc3c(c2c1=O)CCCCC3	x	n	x	x	x
O=C(Nc1ccccc1N1CCOCC1)c1cc(-c2ccncc2)nc2ccccc12	n	-7.24	-50.0%	-45.0%	-38.0%	KCNQ2 patch conf=+
O=C(NCCCc1ccccc1)c1ccc(-n2cncn2)c([N+](=O)[O-])c1	x	n	x	x	x
Cc1oc(CC(C)C)cc1C(=O)Nc1cccc2ccccc12	n	-7.7	n	n	n
COCCN(CC1CCCN(C2Cc3ccccc3C2)C1)C(=O)CCC(N)=O (centres undefined)	x	n	x	x	x
O=C(CSc1ccc2ccccc2n1)Nc1ccc(N2CCOCC2)cc1	x	n	x	x	x
COc1ccccc1N1CCN(C(=O)c2ccc(N(C)S(=O)(=O)c3ccccc3)cc2)CC1	x	n	x	x	x
CCOC(=O)c1c(NC(=O)CS(=O)(=O)c2cn(CC)c3ccccc23)sc2c1CCCCC2	n	-7	-25%	n	n	KCNQ2 patch conf=+
O=C(NCc1ccccc1Cl)C(=O)NCC1OCCCN1S(=O)(=O)c1cccs1 (centres undefined)	x	n	x	x	x
O=C(c1cc(-c2ccccc2)nc2ccccc12)N1CCCC1	n	n	x	x	x
CCOC(=O)CSc1nnc(CNc2ccc(Cl)cc2)n1-c1ccccc1	n	-8.9	n	n	n
CC(C)Cc1csc(NC(=O)c2ccccc2Cl)c1C(=O)O	x	n	x	x	x
SMILES	KCNQ2 enhance	KCNQ2 block	KCNQ2 inh conf	KCNQ1 spec	CHO Tl ctr	others
COCCNC(=O)C(OC(=O)c1ccco1)c1ccccc1F (centres undefined)	x	n	x	x	x
CCCCN(CC)C(=O)c1ccc(-c2ccccc2)cc1	n	-6.8	-26%	n	n	KCNQ2 patch conf=n
COC(=O)c1cc(CSc2nc3ccccc3c(=O)n2C)oc1C	n	n	x	x	x
COc1ccc(C(C[N+](=O)[O-])c2c(C)[nH]n(-c3ccccc3)c2=O)cc1 (centres undefined)	n	-7.05	-26.0%	n	n	KCNQ2 patch conf=n
CC1CCN(C(=O)Cn2c(=O)n(Cc3ccc4c(c3)OCO4)c(=O)c3ccccc32)CC1	n	-7.17	-31.0%	n	n	KCNQ2 patch conf=+
COCCCNC(=O)c1ccccc1NS(=O)(=O)c1ccc(C)cc1	n	n	x	x	x
CCOC(=O)CNc1c(-c2ccc(O)cc2)nc2ccccn12	x	n	x	x	x
CC1CCC(C(C)C)C(OC(=O)Cn2c(-c3ccc(Cl)cc3)[n+](C)c3ccccc32)C1 (centres undefined)	n	-6.7	-46%	-46%	-48%	KCNQ2 patch conf=+
O=C(NCC(c1ccco1)N1CCc2ccccc2C1)c1ccc(Br)cc1 (centres undefined)	n	-9.7	-37.0%	n	n	KCNQ2 patch conf=+
O=C(CSC1=NCCS1)NC(c1ccccc1)c1ccccc1	n	-8.2	-42%	-34%	-32%	KCNQ2 patch conf=+
COc1ccc(C(=O)c2no[n+]([O-])c2C(=O)c2ccc(OC)cc2)cc1	x	n	x	x	x
CCN(c1ccc(NC(=O)c2ccc(N3CCCC3=O)cc2)cc1)C(C)C	n	n	x	x	x
COc1ccc(-c2nc(CSCC(=O)NC3CCCc4ccccc43)c(C)o2)cc1OC (centres undefined)	n	-10.2	n	n	n
Cc1ccc(C)c(NC(=O)Cc2coc3cc4c(cc23)CCC4)c1	n	n	x	x	x
COCCNc1c2c(nc3c(-c4ccccc4)c(C)nn13)CCCC2	x	n	x	x	x
